Hits are enriched below; roughly 17% of the tested compounds scored in any of these assays.
ClpP mod = qHTS Assay for Activators of ClpP | purified B. subtilis ClpP, FRET peptide cleavage, 20 min | Potency, µM (highest dose often 57.5 µM), for inactives: at the top dose activity change, negative = active | hit rate 1.9% among 340,000 | ATP-dependent Clp protease proteolytic subunit (Bacillus subtilis (strain 168)), P80244; active = well fitted falling curve with a large enough effect; inconclusive = small, poorly fitted or top-dose-only effect; inactive = no such curve, though single readings can be large or run the other way; note: the source files actives as falling curves though it sought activators and does not explain the sign; nearly all actives have a fitted effect of over 65% in size
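Purified B. subtilis ClpP, 10 microg/mL final in Tris/HCl pH8 with KCl, BSA, glycerol and Tween-20, cleaved an Abz/nitrotyrosine-quenched decapeptide. Fluorescence (ex 320, em 430) was read at 0 and 20 min at room temperature. Delta was normalized to 5.8 microM ADEP and DMSO/no-enzyme controls.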
TDP1 cell CPT = qHTS for Inhibitors of human tyrosyl-DNA phosphodiesterase 1 (TDP1): qHTS in cells in presence of CPT. chicken DT40 Tdp1-/-;hTDP1 cells + 20 nM CPT, ATP luminescence, 48 h. Potency, µM (highest dose often 46.2 µM), inactives show at the highest dose activity change, negative = growth inhibition, usual class: inhibitors. hit rate 12% among 420,000. AID 686979, 2013; note: % is set by controls: 0 for no effect and ±100 for the full control effect; nearly all actives have a fitted effect of over 55% in size
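Chicken DT40 Tdp1-/- cells stably complemented with human TDP1 were seeded at 400 cells/well in medium containing 20 nM camptothecin, exposed to pin-transferred compounds, and grown at 37 °C for at least 48 hr. Viability was read as ATP luminescence.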
TDP1 inh = qHTS Assay for Inhibitors of Tyrosyl-DNA Phosphodiesterase (TDP1). Potency, µM (series often up to 130 µM), for the others: at the top dose activity change, negative = inhibition, usual class: inhibitors. hit rate 0.28% among 350,000. AID 485290, 2010. recombinant TDP1, AlphaScreen DNA substrate cleavage; note: % is set by controls: 0 for no effect and ±100 for the full control effect; nearly all actives have a fitted effect of over 40% in size
Target sequence (Q9NUW8 whole entry, looked up): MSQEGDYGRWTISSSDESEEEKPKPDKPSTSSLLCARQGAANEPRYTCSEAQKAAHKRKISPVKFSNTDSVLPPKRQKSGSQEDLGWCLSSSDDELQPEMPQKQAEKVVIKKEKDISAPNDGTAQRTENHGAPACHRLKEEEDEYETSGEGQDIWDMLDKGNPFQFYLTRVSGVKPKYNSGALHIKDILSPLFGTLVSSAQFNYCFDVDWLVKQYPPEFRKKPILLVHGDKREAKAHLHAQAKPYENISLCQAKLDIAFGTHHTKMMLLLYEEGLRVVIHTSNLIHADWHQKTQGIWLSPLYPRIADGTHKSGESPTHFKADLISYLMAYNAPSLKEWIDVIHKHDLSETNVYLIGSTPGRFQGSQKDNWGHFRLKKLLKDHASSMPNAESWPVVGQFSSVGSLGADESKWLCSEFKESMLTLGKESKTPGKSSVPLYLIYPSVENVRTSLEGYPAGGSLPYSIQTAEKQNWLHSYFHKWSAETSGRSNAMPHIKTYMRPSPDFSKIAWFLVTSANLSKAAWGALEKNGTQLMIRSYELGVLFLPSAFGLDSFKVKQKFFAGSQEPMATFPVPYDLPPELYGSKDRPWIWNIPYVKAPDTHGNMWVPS
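Tdp1 1 nM final; 15 min RT w/ cpd; substrate 15 nM, 5 min; beads 10 ug/ml, 10 min; AlphaScreen read. Neg ctrl: no enzyme.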
DT40 TDP1 no CPT = qHTS for Inhibitors of human tyrosyl-DNA phosphodiesterase 1 (TDP1): qHTS in cells in absence of CPT. AID 686978, 2013. Potency, µM (doses to about 46.2 µM), without a hit: at the top dose activity change, negative = growth inhibition, most hits filed as inhibitors. hit rate 15% among 420,000. DT40 Tdp1-/- hTDP1 cells, no CPT, ATP luminescence, 48 h; note: % is set by controls: 0 for no effect and ±100 for the full control effect; nearly all actives have a fitted effect of over 55% in size
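Chicken DT40 Tdp1-/- cells stably complemented with human TDP1 were seeded at 400 cells/well with DMSO in place of 20 nM camptothecin. After compound pinning, cells grew at least 48 hr at 37 °C; viability read by CellTiter-Glo luminescence.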
Active calls of the source: *; ? = inconclusive; · = no result shown; ! = not confirmed by another sample; [ ] = another dose, or the depositor's remark. Unless noted, calls come from the whole dose curve; as a rule, active = well fitted curve in the direction sought with a large enough effect; inconclusive = small, poorly fitted or top-dose-only effect, or another doubt; inactive = no such curve, though single readings can be large; an effect the other way counts as inactive or inconclusive. Potency is the fitted concentration of half-maximal effect.

SMILES | ClpP mod | TDP1 cell CPT | TDP1 inh | DT40 TDP1 no CPT
Cc1nn(-c2ccc(F)cc2)c(Cl)c1/C=N/NC(=O)c1ccc(O)cc1 | · | 0.6% | 5.0% | -28.2%
CCCNC(=O)c1cc(C2CCCCN2S(=O)(=O)Cc2cccc(C(F)(F)F)c2)on1 (stereo unspecified) | 0.7% | -29.3% | · | -58.6%
COc1cc(OC)cc(C(=O)N[C@H](C(=O)NCc2ccc(F)cc2)C(C)C)c1 | · | -4.8% | · | ?
CCc1cccc(NC(=O)c2ccc(CNS(=O)(=O)c3ccc4c(c3)C(C)(C)C(=O)N4C)cc2)c1 | -4.3% | ? | 2.6% | 16.4µM*
COc1ccc(S(=O)(=O)Oc2ccccc2C(=S)N2CCOCC2)cc1 | · | · | 3.8% | ·
O=C(CSc1ncc2c(n1)-c1cc(Cl)ccc1N(Cc1ccccc1)S2(=O)=O)Nc1ccc(F)cc1F | 4.3% | 18.4µM* | 0.0% | ?
O=C(NC(Cc1ccc(O)cc1)C(=O)N=Nc1c(O)[nH]c2ccccc12)c1ccccc1 (stereo unspecified) | -1.6% | -2.7% | · | -19.0%
COc1ccc(NC(=O)c2cc3c(=O)n(C)c4ccccc4c3n2C)cc1OC | 23.8% | ? | 2.6% | ?
COc1ccc2cnn(CCOc3cc(C)ccc3C(C)C)c(=O)c2c1OC | -16.4% | 16.4µM* | 2.6% | 16.4µM*
Cc1cccc(CC(Cc2nc3ccccc3[nH]2)c2nc3ccccc3[nH]2)c1 (stereo unspecified) | -5.2% | 16.4µM* | 5.3% | ?
O=C(O)c1ccccc1N=Nc1ccc(O)cc1 | 0.9% | 25.9µM* | · | 14.6µM*
CC1CCCCC1N1CN=C(Nc2nc3ccccc3s2)NC1 (stereo unspecified) | -1.0% | 20.6µM* | 2.0% | ?
O=C(NNc1nc2c(F)cc(F)cc2s1)C1=COCCO1 | · | -12.7% | 8.1% | 13.4%
COc1ccc(CN2CCOc3ccc(CN4CCC(O)(c5cccnc5)CC4)cc3C2)c(C)c1C | · | ? | · | 16.4µM*
CCOc1cc(/C=C2/SC(=Nc3ccccc3)N(Cc3cccnc3)C2=O)ccc1OCC#N | -2.0% | 16.4µM* | 7.8% | 23.1µM*
COc1cccc(NC(=S)N(CCCN2CCOCC2)C(C)c2cc3ccccc3o2)c1 (stereo unspecified) | -0.3% | -21.4% | 5.8% | -28.9%
CC(NCC(O)COC1CCC(C(C)(C)C)CC1)c1ccccc1 (stereo unspecified) | 1.1% | ? | 7.4% | 20.6µM*
CCOc1ccc(C2=CSC3=NCCN23)cc1 | 0.6% | -13.3% | 3.1% | -26.4%
CCC(=O)c1c(O)cc(O)cc1O | · | -11.5% | 0.6%[56.1 µM] | -26.6%
COc1cc(OC)cc(-c2nc3nc(C)c(CCC(=O)Nc4ccc(Cl)cc4)c(C)n3n2)c1 | -3.9% | 14.7% | 6.9% | -20.1%
CC(=O)N1CCC2(CC1)CC(=O)c1cc(Cl)ccc1O2 | 3.4% | -15.1% | · | -16.0%
Cc1onc(-c2ccccc2Cl)c1C(=O)N1CCN(C/C=C/c2ccccc2)CC1 | -2.6% | ? | 6.2% | 10µM*
O=C(COc1ccc(Cl)cc1)Nc1nnc(-c2ccc3c(c2)CCCC3)o1 | -3.5% | -3.6% | 0.0% | 5.8µM*
CCSc1ncc(Cl)c(C(=O)Nc2ccc(S(=O)(=O)N(C)c3ccccc3)cc2)n1 | -5.9% | 11.6µM* | 1.2% | 11.6µM*
CC(OC(=O)c1cc2sccc2n1C)C(=O)NCc1ccc(F)cc1 (stereo unspecified) | -2.5% | -23.5% | 7.2% | -27.5%
SMILES | ClpP mod | TDP1 cell CPT | TDP1 inh | DT40 TDP1 no CPT
CCC1C(=O)NCCN1Cc1ccc2c(c1)CN(Cc1cc(OC)ccc1OC)CCO2 (stereo unspecified) | · | -6.3%[9.04 µM] | · | ?
CN(C)CC1CCC/C(=C\c2ccc(OC(=O)/C=C/c3ccccc3)cc2)C1=O (stereo unspecified) | 1.5% | 1.3µM* | · | 1.84µM*
COc1ccc(NC(=O)c2ccccc2NC(=O)C2CCCCC2C(=O)O)cc1 (stereo unspecified) | -4.5% | -22.4% | · | ?
Cc1ccc(-c2cn3c(n2)sc2cc(C(=O)N4CCCCC4)ccc23)cc1 | 25.1µM* | -79.4% | -1.3% | 16.4µM*
Cc1cc2nc(-c3cccc(Cl)c3)c(Cc3ccsc3)n2c(C)c1Br | -0.9% | ? | · | ?
Cc1ccc(C(C)C)c(OCc2ccc(-c3nnco3)cc2)c1 | -1.1% | 16.4µM* | -2.1% | 20.6µM*
COc1cc(S(=O)(=O)NCC2CCCO2)ccc1Br (stereo unspecified) | -4.8% | 12.1% | -3.6% | -11.5%
CCN(C(=O)c1cc2c(s1)-c1ccccc1OC2)c1cc(Cl)ccc1OC | 4.4% | 20.6µM* | 0.0% | 10.3µM*
Cc1nc2ccc(NC(=O)CCC3CCCC3)cc2s1 | · | 1.3% | 5.2% | -3.3%
c1ccc2c(c1)ncn2-c1ncnc2sc3c(c12)CCCC3 | ? | 4.3% | 1.9% | -8.9%
Cc1ccc2nc(-c3ccc(Br)cc3)cc(C(=O)NCC3CCCO3)c2c1 (stereo unspecified) | 3.4% | 14.6µM* | · | 14.6µM*
CSc1cccc(NC(=O)CC(c2cccs2)N2Cc3ccccc3C2=O)c1 (stereo unspecified) | -4.0% | 16.4µM* | 2.8% | ?
Cn1nccc1C(=O)N1CCc2c([nH]c3ccccc23)C1c1ccc(F)cc1 (stereo unspecified) | · | -13.5% | 7.3% | -6.9%
Cc1ccc(C(=O)N2CC3(C(C)C)CN(C(=O)c4ccc(C)cc4)CC(C(C)C)(C2)C3=O)cc1 | 0.1% | ? | 6.0% | 14.6µM*
COc1ccc(Cn2c(CCC(=O)Nc3ccc(C)cc3)nc3cccnc32)cc1 | -3.2% | ? | 1.3% | 14.6µM*
O=C(Nc1ccc2oc(-c3cccnc3)nc2c1)c1ccc2c(c1)OCCO2 | · | ? | 2.6% | ?
COc1ccccc1CNc1ccc(-c2nc(C)no2)cc1[N+](=O)[O-] | -0.9% | 7.31µM* | 0.0% | 7.31µM*
COc1ccccc1-c1cc(NCc2cnc(C)cn2)ncn1 | · | 13.8% | · | 5.7%
COc1ccc(C(=O)c2cn(Cc3ccc(F)cc3)c3c(F)cc(F)cc3c2=O)cc1 | -0.2% | ? | 5.8% | 23.1µM*
COc1ccc(C2Nc3ccccc3C(=O)N2Cc2ccccc2)cc1COc1ccccn1 (stereo unspecified) | 25.1µM* | ? | 3.9% | -20.0%
O=C(N/N=C/c1ccccn1)c1cc([N+](=O)[O-])cc([N+](=O)[O-])c1 | 0.1% | ? | 10.5% | 20.6µM*
Cn1c(=O)n(CC(=O)Nc2ccccc2)c2ccccc21 | 1.7% | -16.1% | 2.1% | -19.4%
CC(C(=O)N1c2ccccc2Sc2ccccc21)n1nnc(-c2cccs2)n1 (stereo unspecified) | -0.7% | -9.1% | 7.0% | -0.7%

Screening data (PubChem BioAssay)
